Data published in PubChem BioAssay AID376 (PDSP, 2006).
The whole screen tested about 2,000 compounds, of which about 250 (12%) were called active. For the sample, actives were picked, then their nearest neighbours and some compounds at random. Unmarked numbers belong to inactive results. No stated cut-off is given here; in the data, active means hERG blockade below about -20% or above about 20%; inactive means in between.

Biological target: Voltage-gated inwardly rectifying potassium channel KCNH2 (Homo sapiens) (UniProt Q12809)
Test: modulators of KCNH2 ion channel function, cellular (AID 376);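 further: 0% = buffer alone and 100% = reference blocker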
Conditions: hERG-expressing cells, channel activity single-concentration screen; concentration not given here

Chain of Voltage-gated inwardly rectifying potassium channel KCNH2 (Homo sapiens) (Q12809 whole entry, looked up): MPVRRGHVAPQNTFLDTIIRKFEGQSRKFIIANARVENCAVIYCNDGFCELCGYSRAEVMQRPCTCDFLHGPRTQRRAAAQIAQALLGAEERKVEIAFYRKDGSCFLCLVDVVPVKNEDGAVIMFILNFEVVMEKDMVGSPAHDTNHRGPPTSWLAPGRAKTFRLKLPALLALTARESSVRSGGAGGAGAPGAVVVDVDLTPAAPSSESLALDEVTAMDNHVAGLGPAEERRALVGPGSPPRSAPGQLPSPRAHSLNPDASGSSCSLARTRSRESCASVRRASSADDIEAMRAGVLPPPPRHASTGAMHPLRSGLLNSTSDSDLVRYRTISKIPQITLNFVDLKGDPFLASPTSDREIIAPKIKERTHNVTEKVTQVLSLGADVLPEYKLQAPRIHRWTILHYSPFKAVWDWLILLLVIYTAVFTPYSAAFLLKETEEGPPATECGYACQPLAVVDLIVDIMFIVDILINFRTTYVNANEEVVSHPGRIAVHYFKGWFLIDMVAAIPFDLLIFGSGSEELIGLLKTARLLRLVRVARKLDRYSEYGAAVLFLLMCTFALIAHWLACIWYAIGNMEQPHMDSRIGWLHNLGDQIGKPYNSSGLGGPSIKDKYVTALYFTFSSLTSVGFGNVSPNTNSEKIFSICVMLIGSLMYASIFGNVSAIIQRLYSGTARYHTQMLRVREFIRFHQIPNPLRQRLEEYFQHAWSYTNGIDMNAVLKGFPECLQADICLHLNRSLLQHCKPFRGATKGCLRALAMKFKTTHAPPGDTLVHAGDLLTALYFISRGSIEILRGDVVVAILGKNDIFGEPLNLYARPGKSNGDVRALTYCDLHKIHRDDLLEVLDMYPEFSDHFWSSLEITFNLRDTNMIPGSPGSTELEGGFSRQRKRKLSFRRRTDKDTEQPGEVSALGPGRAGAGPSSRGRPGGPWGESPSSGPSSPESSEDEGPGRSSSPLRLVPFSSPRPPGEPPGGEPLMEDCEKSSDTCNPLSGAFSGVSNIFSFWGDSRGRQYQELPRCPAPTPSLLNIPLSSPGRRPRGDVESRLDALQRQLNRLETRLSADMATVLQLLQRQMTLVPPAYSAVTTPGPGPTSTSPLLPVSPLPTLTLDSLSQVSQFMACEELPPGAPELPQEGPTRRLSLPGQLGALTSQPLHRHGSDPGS

Row | SMILES | hERG blockade
1 | Cc1ccc(S(=O)(=O)Oc2cc(N)c3c(n2)CCC3)cc1 | -21.4% (active)
2 | N#CCCSC(=S)C1CCCC1=N (stereo not drawn) | 14.7%
3 | COc1cccc2c1C(=N)c1c(O)c3c(c(O)c1C2=O)CC(O)(C(C)=O)CC3OC1CC(N)C(O)C(C)O1 (stereo not drawn) | 32.2% (active)
4 | Cc1c[n+](=O)c2ccccc2n1[O-] | -5%
5 | O=C1c2ccccc2C(=O)N1c1ccc(Cc2ccc(N3C(=O)c4ccccc4C3=O)cc2)cc1 | -0.893%
6 | c1ccc(CCc2cccnc2)nc1 | 5.71%
7 | NCCSCC(N)C(=O)O (stereo not drawn) | 1.01%
8 | CC1NCCC(CC(=O)O)C1CC(=O)O (stereo not drawn) | -10.6%
9 | CC(=N[O-])C(C)=N[O-].CC(=N[O-])C(C)=N[O-].CC(=N[O-])C(C)=N[O-].CC(=N[O-])C(C)=N[O-].[CH3-].[CH3-].[Co].[Co] | 11.4%
10 | COc1ccc(C=C(C#N)C(N)=O)cc1OC | 4.46%
11 | Oc1c(Cl)cc(C(c2cc(Cl)c(O)c(Cl)c2)C(c2cc(Cl)c(O)c(Cl)c2)c2cc(Cl)c(O)c(Cl)c2)cc1Cl | 25.7% (active)
12 | S=C1NC(c2ccccc2)NC(c2ccccc2)S1 (stereo not drawn) | 8.24%
13 | CC1(c2ccccc2)OC2CC3C4CCC5=CC(=O)C=CC5(C)C4(F)C(O)CC3(C)C2(C(=O)CO)O1 (stereo not drawn) | 6.41%
14 | COc1nc(N)nc2c1ncn2C1CC(O)C(CO)O1 (stereo not drawn) | 12%
15 | CC1=NC(C)(COC(=O)C2(C)NC(C)(CO)CO2)COC1=O (stereo not drawn) | -5.89%
16 | O=c1[nH][nH]c(=S)c(=O)[nH]1 | 4.97%
17 | O=C(O)c1ccc([N+]2=Cn3c(nc4ccccc43)C2)cc1 | 6.37%
18 | C=C(C)CN(CC#N)CC(=C)C | -3.17%
19 | Oc1cccnc1CN1CCCCC1 | -6.51%
20 | CC(C)Cn1cnc2c(SCc3ccc(Cl)cc3Cl)nc(N)nc21 | 20.1% (active)
21 | O=C(O)C1CCCCC1c1c2ccc(=O)c(O)c-2oc2c(O)c(O)ccc12 (stereo not drawn) | -2.68%
22 | CC(C)c1cc(CN(C)C)c(O)c(C(C)(C)C)c1 | 13.4%

Row | SMILES | hERG blockade
23 | NCC(=O)Nc1ccccc1 | 5.81%
24 | Cc1c2cnccc2c(C)c2c1c1ccccc1n2CCOC(=O)c1ccccc1 | 17.4%
25 | O=C1c2ccccc2C(=O)N1CC1(C(=O)O)NCCS1(=O)=O (stereo not drawn) | 4.44%
26 | O=C(O)c1cc(=O)[nH]c(SCc2ccccc2)n1 | 0.275%
27 | CN(C)CC(O)c1ccc(Cl)c2ccccc12 (stereo not drawn) | 28.3% (active)
28 | O=c1[nH]c(SCc2cccc([N+](=O)[O-])c2)nc2nc[nH]c12 | 7.87%
29 | COc1ccc2c3c([nH]c2c1)C1CC2C(CC(O)C(OC)C2C(=O)O)CN1CC3 (stereo not drawn) | 5.28%
30 | N#CC(C#N)=NNc1ccc2cn[nH]c2c1 | -4.08%
31 | SC1CCCN(Cc2ccccc2)C1 (stereo not drawn) | 10.8%
32 | CC(C)CSCC1OC(n2cnc3c(N)nccc32)C(O)C1O (stereo not drawn) | -11.9%
33 | O=C1CC2OCC=C3CN4CCC5(C(=O)O)C(N1)C2C3CC45 (stereo not drawn) | -10.2%
34 | O=C(CC1(O)CCCCC1)OC1CCCC1 | -2.11%
35 | Cc1ccc(S(=O)(=O)Nc2cc(=O)[nH]c3c2CCC3)cc1 | 15.4%
36 | O=C(Nc1ccc(-c2cn3ccccc3n2)cc1)c1cc(Br)ccc1O | 6.36%
37 | O=C1Oc2ccccc2C(=O)C1=CN1C(=O)NC(=Cc2ccccc2O)C1=O | 10.5%
38 | OCCN(CCO)c1ncnc2nc[nH]c12 | 9.05%
39 | Cc1ccc(NC(=O)c2ccccc2C(=O)O)cc1C | 0.447%
40 | CN(CCO)Cc1ncccc1O | -0.376%
41 | Cc1cc(C(=O)CSC(=S)SC(C)(C)C)ccc1Cl | 8.12%
42 | O=CN1CCN(CC(O)CN2CCCCC2)CC1 (stereo not drawn) | -4.54%
43 | Nc1cc(S(=O)(=O)O)cc2ccc(S(=O)(=O)O)cc12 | -2.77%
44 | CN(C)CCNCCN | 4.72%

Row | SMILES | hERG blockade
45 | NS(=O)(=O)c1ccc(NCc2cnc3ccccc3c2)cc1 | -4.82%
46 | CC(CN(C)C)C(O)(c1ccccc1)c1ccccc1 (stereo not drawn) | 7.73%
47 | Clc1ccccc1C(Nc1ncccn1)Nc1ncccn1 | 3.73%
48 | COc1cccc2c1C(CO)N1C(C#N)C3CC(C(=O)O)C(C1C2)N3C (stereo not drawn) | -24.5% (active)
49 | Nc1nc2c(ncn2C2CCC(CO)O2)c(=O)n1C(=O)c1ccccc1 (stereo not drawn) | -28.6% (active)
50 | c1nc(NCCc2cnc[nH]2)c2[nH]cnc2n1 | -31% (active)
51 | Cn1ccnc1CC(C)(O)c1ccccc1 (stereo not drawn) | -2.58%
52 | CC1(C)OCC(C2OC3OC(C)(C)OC3C2N)O1 (stereo not drawn) | -5.67%
53 | O=S(=O)(O)c1cc(O)c2c(O)c(N=Nc3cccc4ccccc34)c(S(=O)(=O)O)cc2c1 | 9.29%
54 | Nc1c(S(N)(=O)=O)cc(S(N)(=O)=O)cc1S(N)(=O)=O | 11.4%
55 | CC1(CCC(=O)OC2CCCCC2)OCCO1 | -7.92%
56 | Oc1ccc(Cl)cc1Sc1cc(Cl)ccc1O | 36.8% (active)
57 | CC(NC(=O)C1(N)CCCC1)C(=O)O (stereo not drawn) | -5.06%
58 | CC(=O)n1c(COS(C)(=O)=O)nc2ccccc21 | 4.86%
59 | CC(C)(C)c1ccc(OCC(=O)O)c(Cl)c1 | -5.3%
60 | CC(C)(N=NC(C)(C)C(=N)N)C(=N)N | 63.7% (active)
61 | O=P(O)(O)OC1OC(CO)C(O)C(O)C1O (stereo not drawn) | -24.6% (active)
62 | COC(=O)C1C(OS(=O)(=O)O)CCC2CN3CCc4c([nH]c5ccccc45)C3CC21 (stereo not drawn) | -1.73%
63 | O=C(O)C(=Cc1ccncc1)c1cccc2ccccc12 | 0.772%
64 | CC(CCCC1SCC2NC(=O)NC21)C(=O)O (stereo not drawn) | 6.78%
65 | O=C(O)c1ccc(S(=O)(=O)N=Nc2c(O)[nH]c3ccccc23)cc1 | -4.01%
66 | Cc1ccc(CSC(N)=Nc2ccccc2)cc1C | 14.3%

Row | SMILES | hERG blockade
67 | Cn1c(=O)c2[nH]c(N=NN3CCN(CCO)CC3)nc2n(C)c1=O | 0.124%
68 | Cc1cc2c(cc1C)NC1=C(N2)OC(c2c[nH]c3ccc(COc4ccccc4)cc23)C1=O (stereo not drawn) | -6.35%
69 | CC(C[n+]1ccccc1)=NN=C(N)N | 12.9%
70 | CC(C)Cn1cnc2c(SCc3ccccn3)nc(N)nc21 | -2.95%
71 | CC12CCC3c4ccc(O)cc4CCC3C1CCC2OC(=O)CCC1CCCC1 (stereo not drawn) | 6.8%
72 | O=C(O)c1c2c(c(O)c3c1CN(C1CCCCC1)CO3)OCN(C1CCCCC1)C2 | -1.92%
73 | CSc1nc(C)cc(Nc2ccc(O)c(CN3CCCCC3)c2)n1 | 14.8%
74 | NC(=O)C1CCCNC1 (stereo not drawn) | -2.06%
75 | Cc1cn(C2CC(N=[N+]=[N-])C(CO)O2)c(=O)[nH]c1=O (stereo not drawn) | 9.12%
76 | Cn1c(=O)c2c(nc(C(=N)SCC(=O)O)n2C)n(C)c1=O | 13.2%
77 | COc1cc(NCCC2CCCCN2)c2ncccc2c1 (stereo not drawn) | 7.01%
78 | Cc1ccc2nc(NN=Cc3cccc(C)n3)cc(C)c2c1 | 26.3% (active)
79 | c1ccc2c(c1)c1ccccc1n2Cn1c2ccccc2c2ccccc21 | -38.4% (active)
80 | c1cncc(CNc2ncn[nH]2)c1 | -6.56%
81 | OC(c1cc(C(F)(F)F)nc2c(Cl)cc(Cl)cc12)C1CCCCN1 (stereo not drawn) | 28.7% (active)
82 | N=C(c1ccc2ccccc2c1)c1ccccc1Cc1ccccc1 | 9.45%
83 | CC(CCC(=O)O)C(=O)O (stereo not drawn) | 2.86%
84 | Cc1ccc(C(=N)c2ccccc2Cc2cccc3ccccc23)c2ccccc12 | -5.31%
85 | COc1ccc(C(=O)NN=C2C(=O)c3c(C)cc(C)cc3CC2(C)C)cc1 | 8.71%
86 | O=C(O)CC(C(=O)O)C1c2ccccc2-c2ccccc21 (stereo not drawn) | 14.3%
87 | O=C(O)c1nn(-c2ccc(Cl)cc2)c2c1C(=O)c1ccccc1C2=O | 26% (active)
88 | Cc1cc(Nc2ccc(N=Nc3ccc(O)c4ncccc34)cc2)nc(C)n1 | 7.41%
